Test results published in PubChem BioAssay AID1159580 (chemical genetic matrix, 2015).
Where “and” joins values, the source holds several entries; their conditions need not be identical. Identical values can stand only once. The whole screen tested about 5,500 compounds, of which about 2,000 (36%) were called active. Not shown: some 18% with an inconclusive outcome. Rule as the data show it: active = normalized growth mostly below about 0.91 (no sharp cut-off); inconclusive = no clear call, values can overlap the other calls; inactive = mostly above about 0.92. The list shows a part of the results.

Assay: chemical genetic growth profiling, strain panel (AID 1159580);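 also: tested at 20 µM; growth read once vehicle control cultures reached saturation at 30 °C; 1 = growth at the plate median or of vehicle wells; lower values mean less growth of the strain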
Details: growth OD

Measured: normalized growth

C=C1C(N)CC2CC1C2(C)C (stereo not given)
inactive: S. cerevisiae deletion strains, locus YAL021C, strain ccr4, active compounds read low 1.01 | S. cerevisiae deletion strains, locus YAL026C, strain drs2, active compounds read low 1.01 | S. cerevisiae deletion strains, locus YAL030W, strain snc1, active compounds read low 1.01 | S. cerevisiae deletion strains, locus YBL061C, strain skt5, active compounds read low 1 | S. cerevisiae deletion strains, locus YBR009C, strain hhf1, active compounds read low 1.01 | S. cerevisiae deletion strains, locus YBR021W, strain FUR4, active compounds read low 1 | S. cerevisiae deletion strains, locus YBR023C, strain chs3, active compounds read low 0.985 | S. cerevisiae deletion strains, locus YBR171W, strain sec66, active compounds read low 0.99 | S. cerevisiae deletion strains, locus YBR229C, strain ROT2, active compounds read low 1.01 | S. cerevisiae deletion strains, locus YBR231C, strain swc5, active compounds read low 0.999 | S. cerevisiae deletion strains, locus YBR279W, strain paf1, active compounds read low 0.997 | S. cerevisiae deletion strains, locus YCL011C, strain gbp2, active compounds read low 0.983 | S. cerevisiae deletion strains, locus YCL016C, strain dcc1, active compounds read low 1.01 | S. cerevisiae deletion strains, locus YCL029C, strain bik1, active compounds read low 1.02 | S. cerevisiae deletion strains, locus YCL069W, strain vba3, active compounds read low 0.996 | S. cerevisiae deletion strains, locus YCR088W, strain abp1, active compounds read low 0.989 | S. cerevisiae deletion strains, locus YDL005C, strain med2, active compounds read low 0.991 | S. cerevisiae deletion strains, locus YDL035C, strain GPR1, active compounds read low 0.994 | S. cerevisiae deletion strains, locus YDL040C, strain nat1, active compounds read low 0.994 | S. cerevisiae deletion strains, locus YDL074C, strain BRE1, active compounds read low 1.02 | S. cerevisiae deletion strains, locus YDL101C, strain DUN1, active compounds read low 1.03 | S. cerevisiae deletion strains, locus YDL134C, strain PPH21, active compounds read low 1.03 | S. cerevisiae deletion strains, locus YDL185W, strain tfp1, active compounds read low 1.01 | S. cerevisiae deletion strains, locus YDL192W, strain arf1, active compounds read low 0.996 | S. cerevisiae deletion strains, locus YDR001C, strain nth1, active compounds read low 1 | S. cerevisiae deletion strains, locus YDR069C, strain doa4, active compounds read low 0.98 | S. cerevisiae deletion strains, locus YDR101C, strain arx1, active compounds read low 0.979 | S. cerevisiae deletion strains, locus YDR137W, strain rgp1, active compounds read low 1 | S. cerevisiae deletion strains, locus YDR150W, strain NUM1, active compounds read low 0.998 | S. cerevisiae deletion strains, locus YDR159W, strain sac3, active compounds read low 0.975 | S. cerevisiae deletion strains, locus YDR162C, strain NBP2, active compounds read low 1.01 | S. cerevisiae deletion strains, locus YDR195W, strain ref2 0.977 | S. cerevisiae deletion strains, locus YDR297W, strain sur2, active compounds read low 1 | S. cerevisiae deletion strains, locus YDR318W, strain mcm21, active compounds read low 1 | S. cerevisiae deletion strains, locus YDR334W, strain swr1, active compounds read low 0.99 | S. cerevisiae deletion strains, locus YDR335W, strain msn5, active compounds read low 0.995 | S. cerevisiae deletion strains, locus YDR388W, active compounds read low 1 | S. cerevisiae deletion strains, locus YDR392W, strain spt3, active compounds read low 1.01 | S. cerevisiae deletion strains, locus YDR502C, strain sam2, active compounds read low 1.04 | S. cerevisiae deletion strains, locus YEL003W, strain gim4, active compounds read low 0.998 | S. cerevisiae deletion strains, locus YEL037C, strain rad23, active compounds read low 0.99 | S. cerevisiae deletion strains, locus YEL061C, strain CIN8 (second series), active compounds read low 1.01 | S. cerevisiae deletion strains, locus YER015W, strain faa2, active compounds read low 0.99 | S. cerevisiae deletion strains, locus YER016W, strain bim1, active compounds read low 0.994 | S. cerevisiae deletion strains, locus YER110C, active compounds read low 1.02 | S. cerevisiae deletion strains, locus YER111C, strain swi4, active compounds read low 0.989 | S. cerevisiae deletion strains, locus YER155C, strain BEM2 (second series), active compounds read low 1 | S. cerevisiae deletion strains, locus YER155C, strain BEM2, active compounds read low 1 | S. cerevisiae deletion strains, locus YER167W, strain BCK2, active compounds read low 1 | S. cerevisiae deletion strains, locus YFR010W, strain ubp6, active compounds read low 1.01 | S. cerevisiae deletion strains, locus YGL078C, strain dbp3, active compounds read low 1.04 | S. cerevisiae deletion strains, locus YGL086W, strain mad1, active compounds read low 1 | S. cerevisiae deletion strains, locus YGL167C, strain pmr1, active compounds read low 0.99 | S. cerevisiae deletion strains, locus YGL173C, strain kem1, active compounds read low 0.998 | S. cerevisiae deletion strains, locus YGL227W, strain vid30, active compounds read low 1 | S. cerevisiae deletion strains, locus YGL240W, strain doc1, active compounds read low 0.994 | S. cerevisiae deletion strains, locus YGL248W, strain PDE1, active compounds read low 1.04 | S. cerevisiae deletion strains, locus YGL253W, strain hxk2, active compounds read low 1 | S. cerevisiae deletion strains, locus YGR078C, strain PAC10, active compounds read low 1.04 | S. cerevisiae deletion strains, locus YGR135W, strain pre9, active compounds read low 1.06 | S. cerevisiae deletion strains, locus YGR252W, strain gcn5, active compounds read low 1.09 | S. cerevisiae deletion strains, locus YHR013C, strain ard1, active compounds read low 1 | S. cerevisiae deletion strains, locus YHR027C, strain rpn1, active compounds read low 0.996 | S. cerevisiae deletion strains, locus YHR030C, strain SLT2, active compounds read low 0.996 | S. cerevisiae deletion strains, locus YHR079C, strain IRE1 (second series), active compounds read low 1.01 | S. cerevisiae deletion strains, locus YHR079C, strain IRE1, active compounds read low 0.994 | S. cerevisiae deletion strains, locus YHR094C, strain hxt1, active compounds read low 1.02 | S. cerevisiae deletion strains, locus YHR129C, strain ARP1, active compounds read low 1.01 | S. cerevisiae deletion strains, locus YHR142W, strain chs7, active compounds read low 1.01 | S. cerevisiae deletion strains, locus YHR200W, strain rpn10, active compounds read low 1.03 | S. cerevisiae deletion strains, locus YIL066C, strain RNR3, active compounds read low 1.01 | S. cerevisiae deletion strains, locus YIL073C, strain SPO22, active compounds read low 1.06 | S. cerevisiae deletion strains, locus YIL125W, strain kgd1, active compounds read low 1.01 | S. cerevisiae deletion strains, locus YIR030C, strain dcg1, active compounds read low 0.996 | S. cerevisiae deletion strains, locus YJL092W, strain hpr5, active compounds read low 0.995 | S. cerevisiae deletion strains, locus YJL095W, strain BCK1 (second series), active compounds read low 1.02 | S. cerevisiae deletion strains, locus YJL095W, strain BCK1, active compounds read low 1.05 and 0.98 | S. cerevisiae deletion strains, locus YJL115W, strain asf1, active compounds read low 0.99 | S. cerevisiae deletion strains, locus YJL129C, strain trk1, active compounds read low 1.01 | S. cerevisiae deletion strains, locus YJL134W, strain LCB3, active compounds read low 1 | S. cerevisiae deletion strains, locus YJL154C, strain vps35, active compounds read low 0.998 | S. cerevisiae deletion strains, locus YJL164C, strain tpk1, active compounds read low 0.997 | S. cerevisiae deletion strains, locus YJL166W, strain qcr8, active compounds read low 0.997 | S. cerevisiae deletion strains, locus YJL168C, strain set2, active compounds read low 1.01 | S. cerevisiae deletion strains, locus YJL187C, strain SWE1 (second series), active compounds read low 1.05 | S. cerevisiae deletion strains, locus YJL187C, strain SWE1, active compounds read low 0.997 | S. cerevisiae deletion strains, locus YJR066W, strain TOR1, active compounds read low 0.953 | S. cerevisiae deletion strains, locus YKL009W, strain mrt4, active compounds read low 0.998 | S. cerevisiae deletion strains, locus YKL068W, active compounds read low 1.01 | S. cerevisiae deletion strains, locus YKL085W, strain MDH1 (second series), active compounds read low 1.01 | S. cerevisiae deletion strains, locus YKL085W, strain MDH1, active compounds read low 1.01 | S. cerevisiae deletion strains, locus YKL160W, strain elf1, active compounds read low 0.998 | S. cerevisiae deletion strains, locus YKL190W, strain CNB1, active compounds read low 1.01 | S. cerevisiae deletion strains, locus YKR001C, strain vps1, active compounds read low 1.01 | S. cerevisiae deletion strains, locus YKR026C, strain gcn3, active compounds read low 0.999 | S. cerevisiae deletion strains, locus YKR091W, strain srl3, active compounds read low 0.996 | S. cerevisiae deletion strains, locus YLL001W, strain dnm1, active compounds read low 1 | S. cerevisiae deletion strains, locus YLL026W, active compounds read low 0.983 | S. cerevisiae deletion strains, locus YLL041C, strain sdh2, active compounds read low 1.02 | S. cerevisiae deletion strains, locus YLR027C, strain aat2, active compounds read low 0.985 | S. cerevisiae deletion strains, locus YLR039C, strain RIC1, active compounds read low 1.06 | S. cerevisiae deletion strains, locus YLR058C, strain SHM2, active compounds read low 1.02 | S. cerevisiae deletion strains, locus YLR102C, strain apc9, active compounds read low 1 | S. cerevisiae deletion strains, locus YLR113W, strain HOG1, active compounds read low 0.975 | S. cerevisiae deletion strains, locus YLR221C, strain rsa3, active compounds read low 1 | S. cerevisiae deletion strains, locus YLR258W, strain gsy2, active compounds read low 0.993 | S. cerevisiae deletion strains, locus YLR262C, strain YPT6 (second series), active compounds read low 1.02 | S. cerevisiae deletion strains, locus YLR268W, strain sec22, active compounds read low 0.992 | S. cerevisiae deletion strains, locus YLR320W, strain mms22, active compounds read low 1 | S. cerevisiae deletion strains, locus YLR342W, strain FKS1, active compounds read low 0.994 | S. cerevisiae deletion strains, locus YLR357W, strain rsc2, active compounds read low 0.968 | S. cerevisiae deletion strains, locus YLR370C, strain arc18, active compounds read low 0.986 | S. cerevisiae deletion strains, locus YLR371W, strain rom2, active compounds read low 1 | S. cerevisiae deletion strains, locus YLR384C, strain iki3, active compounds read low 0.999 | S. cerevisiae deletion strains, locus YLR418C, strain cdc73, active compounds read low 1.05 | S. cerevisiae deletion strains, locus YML016C, strain PPZ1, active compounds read low 1.01 | S. cerevisiae deletion strains, locus YML032C, strain rad52, active compounds read low 1 | S. cerevisiae deletion strains, locus YML120C, strain ndi1, active compounds read low 1.01 | S. cerevisiae deletion strains, locus YML124C, strain tub3, active compounds read low 0.999 | S. cerevisiae deletion strains, locus YMR058W, strain fet3, active compounds read low 1 | S. cerevisiae deletion strains, locus YMR078C, strain ctf18, active compounds read low 1.01 | S. cerevisiae deletion strains, locus YMR125W, strain sto1, active compounds read low 0.982 | S. cerevisiae deletion strains, locus YMR129W, active compounds read low 1.02 | S. cerevisiae deletion strains, locus YMR205C, strain PFK2, active compounds read low 0.997 | S. cerevisiae deletion strains, locus YMR223W, strain ubp8, active compounds read low 1.02 | S. cerevisiae deletion strains, locus YMR231W, strain pep5, active compounds read low 0.995 | S. cerevisiae deletion strains, locus YMR263W, strain SAP30, active compounds read low 1.02 | S. cerevisiae deletion strains, locus YMR307W, strain GAS1, active compounds read low 0.976 | S. cerevisiae deletion strains, locus YNL067W, strain RPL9B, active compounds read low 1.03 | S. cerevisiae deletion strains, locus YNL071W, strain lat1, active compounds read low 0.999 | S. cerevisiae deletion strains, locus YNL153C, strain GIM3, active compounds read low 1.04 | S. cerevisiae deletion strains, locus YNL183C, strain NPR1, active compounds read low 0.957 | S. cerevisiae deletion strains, locus YNL209W, strain ssb2, active compounds read low 0.978 | S. cerevisiae deletion strains, locus YNL233W, strain BNI4, active compounds read low 1.04 | S. cerevisiae deletion strains, locus YNL248C, strain rpa49, active compounds read low 1.02 | S. cerevisiae deletion strains, locus YNL250W, strain rad50, active compounds read low 1.03 | S. cerevisiae deletion strains, locus YNL271C, strain bni1, active compounds read low 1.01 | S. cerevisiae deletion strains, locus YNL298W, strain CLA4, active compounds read low 1.01 | S. cerevisiae deletion strains, locus YNL307C, strain MCK1, active compounds read low 1.02 | S. cerevisiae deletion strains, locus YNL322C, strain KRE1 (second series), active compounds read low 0.983 | S. cerevisiae deletion strains, locus YNR049C, strain mso1, active compounds read low 0.992 | S. cerevisiae deletion strains, locus YNR052C, strain pop2, active compounds read low 1.03 | S. cerevisiae deletion strains, locus YOL012C, strain htz1 1.56 | S. cerevisiae deletion strains, locus YOL147C, strain pex11, active compounds read low 1.01 | S. cerevisiae deletion strains, locus YOR001W, strain rrp6, active compounds read low 1.01 | S. cerevisiae deletion strains, locus YOR061W, strain CKA2, active compounds read low 1.01 | S. cerevisiae deletion strains, locus YOR069W, strain VPS5, active compounds read low 1.01 | S. cerevisiae deletion strains, locus YOR070C, strain gyp1, active compounds read low 0.98 | S. cerevisiae deletion strains, locus YOR080W, strain dia2, active compounds read low 0.998 | S. cerevisiae deletion strains, locus YOR083W, strain WHI5, active compounds read low 0.994 | S. cerevisiae deletion strains, locus YOR106W, strain vam3, active compounds read low 1.01 | S. cerevisiae deletion strains, locus YOR136W, strain idh2, active compounds read low 1.01 | S. cerevisiae deletion strains, locus YOR144C, strain elg1, active compounds read low 1 | S. cerevisiae deletion strains, locus YOR184W, strain ser1, active compounds read low 0.995 | S. cerevisiae deletion strains, locus YOR231W, strain MKK1, active compounds read low 0.969 | S. cerevisiae deletion strains, locus YOR265W, strain rbl2, active compounds read low 0.981 | S. cerevisiae deletion strains, locus YOR270C, strain vph1, active compounds read low 1.03 | S. cerevisiae deletion strains, locus YOR290C, strain snf2, active compounds read low 0.994 | S. cerevisiae deletion strains, locus YOR316C, strain cot1, active compounds read low 1.02 | S. cerevisiae deletion strains, locus YPL051W, strain arl3, active compounds read low 0.972 | S. cerevisiae deletion strains, locus YPL078C, strain atp4, active compounds read low 1 | S. cerevisiae deletion strains, locus YPL106C, strain sse1, active compounds read low 0.963 | S. cerevisiae deletion strains, locus YPL240C, strain hsp82, active compounds read low 0.996 | S. cerevisiae deletion strains, locus YPL256C, strain CLN2, active compounds read low 1.01 | S. cerevisiae deletion strains, locus YPR119W, strain clb2, active compounds read low 1 | S. cerevisiae deletion strains, locus YPR141C, strain kar3, active compounds read low 0.993 | S. cerevisiae deletion strains, locus YPR163C, strain tif3, active compounds read low 1.01 | S. cerevisiae deletion strains, locus YPR167C, strain met16, active compounds read low 1.01 | S. cerevisiae deletion strains, strain wtn01, active compounds read low 0.986 | S. cerevisiae strains, strain wild type, active compounds read low 1.02
